# Screening results as filed in PubChem BioAssay.
# Most compounds without a hit are left out; they make up all but 6.7% or so of the library.
# C diff growth = C. difficile growth inhibition | growth activity, negative = inhibition, % at 16 µg/mL (by protocol) | actives 0.25% (n = 86,000) | Clostridium difficile clinical isolate growth, OD600, 24 h; stronger effect = lower value;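 active = mean growth activity at or below -80% and every replicate also at or below -80%; inconclusive = mean at or below -80% but some replicate above -80%; inactive = mean growth activity above -80%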;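 also: 0% = DMSO wells and -100% = levofloxacin 16 µg/mL wells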
# T cruzi growth-1 = inhibitors of T. cruzi proliferation | T. cruzi beta-gal in NIH3T3, GalScreen luminescence, 90 h | inhibition, % at 8.34 µM | actives 5.9% (n = 77,000) | AID 624255;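 active = mean inhibition above about 93%, with at least 55% of replicates each passing it, limit read from the data, passing the limit was not always enough; inconclusive = only one of those two conditions holds; inactive = neither condition holds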
# Pf Dd2 inh = blocks growth of Plasmodium falciparum Dd2 parasites; actives 2.3% (n = 94,000); P. falciparum Dd2 growth, SYBR Green, 72 h; stronger effect = lower value; activity change, % at 10 µM; AID 1159554; in the data active = activity change below about -80%; inconclusive = no clear call, values can overlap the other calls
# T cruzi growth-2 = blocks T. cruzi growth in NIH3T3 host cells; shares compounds with T cruzi growth-1; T. cruzi beta-gal in NIH3T3, GalScreen luminescence, 90 h; inhibition, % at 8.35 µM; actives 72% (n = 5,600);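 active = mean replicate inhibition above about 95% and at least 55% of replicates individually reaching it, limit read from the data; inconclusive = only one of the two criteria is met; inactive = neither criterion is met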
# T cruzi growth-3 = blocks T. cruzi growth in NIH3T3 host cells; shares compounds with T cruzi growth-1; T. cruzi beta-gal in NIH3T3, GalScreen luminescence, 90 h; inhibition, % at 2.09 µM; actives 21% (n = 5,600); AID 651740;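 active = mean inhibition above about 95%, with at least 55% of replicates also reaching it, limit read from the data; inconclusive = meets just one of the two conditions; inactive = meets neither condition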;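 also: plate controls were neutral control median for no effect and positive control median for full effect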
# 3T3 cytotox = NIH/3T3 (mouse) viability loss; AID 651742; actives 14% (n = 5,600); NIH/3T3 viability, CellTiter-Glo ATP luminescence, 90 h; shares compounds with T cruzi growth-1; cytotoxicity (signal decrease), % at 8.35 µM;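 active = mean signal decrease across replicates above about 35% based on untreated-well scatter, with enough replicates individually passing, limit read from the data; inconclusive = no rule stated though some were filed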;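 also: 0% = median of neutral control wells and 100% = median of positive control wells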
# NIH3T3 tox 2 = kills mouse NIH/3T3 fibroblasts | shares compounds with T cruzi growth-1 | NIH/3T3 viability, CellTiter-Glo ATP luminescence, 90 h | inhibition, % at 24.9 µM | actives 56% (n = 5,600);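 active = mean loss of cell viability signal at or above a set limit, and enough replicates individually reaching it; inconclusive = meets only the mean limit or only the replicate share; inactive = meets neither condition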;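 also: 0% = median of neutral control wells and 100% = median of positive control wells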
# * hit, by the source's call; ? = inconclusive; / = no result given.
SMILES,C diff growth,T cruzi growth-1,Pf Dd2 inh,T cruzi growth-2,T cruzi growth-3,3T3 cytotox,NIH3T3 tox 2
C[C@H](CO)N1C[C@H](C)[C@H](CN(C)S(=O)(=O)c2cccs2)Oc2ccc(NC(=O)Cc3cn(C)c4ccccc34)cc2CC1=O,-4.5,39.9,-17.1,/,/,/,/
CCCNC(=O)N1[C@@H]2Cn3c(cccc3=O)[C@H]1[C@@H](C(=O)N1CCC(Cc3ccccc3)CC1)[C@@H]2CO,7.6,49.0,/,/,/,/,/
C[C@H](CO)N1C[C@H](C)[C@H](CN(C)C(=O)c2ccncc2)Oc2ncc(C#CC3CCCC3)cc2C1=O,-0.2,/,-12.3,/,/,/,/
C[C@@H]1CCCCO[C@@H](CN(C)C(=O)Nc2ccccc2)[C@@H](C)CN([C@@H](C)CO)C(=O)c2cc(NC(=O)NC3CCCCC3)ccc2O1,/,47.0,-60.6,/,/,/,/
COc1ccc(C#Cc2ccc3c(c2)[C@@H]2[C@@H](CCN2C(C)=O)[C@@H](CO)N3)cc1,-14.7,23.4,-5.1,/,/,/,/
COc1cccc(CNC(=O)C[C@@H]2CC[C@H](NC(=O)C3CCOCC3)[C@H](CO)O2)c1,-5.9,-20.7,3.7,/,/,/,/
COc1ccc(S(=O)(=O)N(C)C[C@@H]2Oc3cc(-c4ccccc4OC)ccc3S(=O)(=O)N([C@@H](C)CO)C[C@@H]2C)cc1,11.3,125.9*,-61.5,114.5*,100.1*,45.1*,24.7
O=C(NCCCN1CCOCC1)[C@@H]1[C@@H](CO)[C@@H]2Cn3c(cccc3=O)[C@H]1N2C(=O)C1CCCCC1,2.0,/,27.8,/,/,/,/
C[C@@H]1CN([C@@H](C)CO)S(=O)(=O)c2ccc(C3=CCCCC3)cc2O[C@H]1CN(C)C(=O)Cc1ccccc1,-9.2,?,-42.9,105.3*,41.2,52.8*,51.8*
COc1ccc(-c2cn(CC[C@H]3CC[C@@H](NS(=O)(=O)c4ccccc4C)[C@@H](CO)O3)nn2)cc1,-0.2,106.8*,-3.5,103.3*,79.5,-1.3,-1.4
N#Cc1cccc(-c2ccc([C@H]3[C@H]4CN(C(=O)Nc5ccc(F)cc5)CCCCN4[C@H]3CO)cc2)c1,12.7,100.2*,7.1,101.3*,30.6,4.9,15.2
O=C(C[C@H]1C[C@H]2c3cc(NC(=O)C4CCOCC4)ccc3O[C@H]2[C@H](CO)O1)NC1CCCC1,/,0.3,0.5,/,/,/,/
C[C@H]1CN([C@@H](C)CO)S(=O)(=O)c2ccc(C#CCN(C)C)cc2O[C@H]1CN(C)S(=O)(=O)c1cccc(F)c1,1.3,/,-16.8,/,/,/,/
CCCC#Cc1ccc2c(c1)O[C@H](CN(C)Cc1ccccn1)[C@@H](C)CN([C@@H](C)CO)S2(=O)=O,-8.3,?,/,99.4*,?,22.1,103.3*
O=C(C1CCCC1)N1C[C@@H]2N[C@H](C1)C2c1ccc(-c2cccc(F)c2)cc1 (stereo not given in full),39.3,/,-65.1,/,/,/,/
C[C@H](CO)N1C[C@H](C)[C@@H](CN(C)Cc2ccc(F)cc2)Oc2ncc(-c3cccc(C#N)c3)cc2C1=O,0.6,-50.9,-42.2,/,/,/,/
O=C(C[C@H]1CC[C@H]2[C@@H](COC[C@@H](O)CN2S(=O)(=O)c2ccc(Cl)cc2)O1)NCc1ccc(Cl)c(Cl)c1,/,103.7*,1.8,100.1*,41.1,28.9,55.5*
C[C@@H]1CN([C@H](C)CO)C(=O)c2cc(NC(=O)Nc3ccc(F)cc3)ccc2O[C@@H](C)CCCCO[C@@H]1CN(C)C(=O)Cc1ccccc1,2.5,87.3,?,/,/,/,/
C[C@@H]1CCCCO[C@@H](CN(C)S(=O)(=O)c2ccc(Cl)cc2)[C@H](C)CN([C@@H](C)CO)C(=O)c2cc(NC(=O)c3ccccc3)ccc2O1,1.6,71.1,-69.5,/,/,/,/
COc1ccc(CN(C)C[C@H]2Oc3ccc(NC(=O)C4CC4)cc3CC(=O)N([C@H](C)CO)C[C@@H]2C)cc1,-7.4,/,19.5,/,/,/,/
Cn1cnc(S(=O)(=O)N[C@H]2CC[C@@H](CC(=O)NCC3CC3)O[C@H]2CO)c1,-1.7,/,-0.9,/,/,/,/
COc1ccc2c3c(n(C)c2c1)[C@@H](CO)N(C(=O)c1ccc(F)cc1)CC31CN(C)C1,-1.8,/,-3.0,/,/,/,/
